This passage reports outcome and AC50 results from PubChem BioAssay (EPA / NIEHS).

Results filed as inconclusive are left out. The source made the active and inactive calls. The calls were made as follows, unless noted: active = hit-call score of the fitted dose curve at least 0.9, where 1 is the maximum; inactive = score below 0.9.

A short description of experiment [1]: ACEA_ER_80hr: ACEA Biosciences xCELLigence Real-Time Cell Analysis on Estrogen Receptor Agonism for Proliferation (AID 2282667; active = hit-call score of the fitted dose curve at least 0.9, where 1 is the maximum). Conditions: T47D proliferation, impedance (xCELLigence), 80 h. In outline: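 Impedance readout (RT-CES) of T47D proliferation at 80 h post-dose; gain of signal vs DMSO baseline. Compounds: 8 conc, 1:4 serial, top 100 uM final, ≤0.5% DMSO; biological duplicate.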

Experiment [2] concerns the target CCAAT/enhancer-binding protein beta (Homo sapiens) (UniProt P17676). The experiment can be described thus: ATG_C_EBP_CIS: Attagene CIS-FACTORIAL HepG2 Assay for human CCAAT/Enhancer Binding Protein (C/EBP) beta (AID 2282927). Conditions: HepG2 Attagene cis-factorial transcription factor reporter; actives raise or lower the signal. The gist of the method: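 Following a 24 h incubation with test chemical, transfected HepG2 cells yielded RNA whose reporter transcripts were quantified by RT-PCR and fluorescent capillary electrophoresis, with DMSO serving as baseline for bidirectional fitting.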

Experiment [3] is described as follows: ATG_CMV_CIS: Attagene CIS-FACTORIAL HepG2 Assay for human CMV (Internal Marker) (AID 2282928).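 Also: endpoint acts as a background internal control marker rather than a target.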 To be noted: HepG2 CMV promoter reporter, transcription factor profiling; actives raise or lower the signal. The gist of the method:
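CMV internal-marker background readout in transiently transfected HepG2 cells bearing cis-regulated reporter units. Reporter mRNA is measured 24 h after dosing by RT-PCR and capillary electrophoresis, with bidirectional fitting against DMSO.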

For experiment [4], the target named is Aryl hydrocarbon receptor (Homo sapiens) (UniProt P35869). The experiment can be described thus: ATG_Ahr_CIS: Attagene CIS-FACTORIAL HepG2 Assay for human Aryl Hydrocarbon Receptor (Ahr) (AID 2282930). To be noted: HepG2 AhR cis-factorial reporter transcription; actives raise or lower the signal. In outline: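 Values derive from bidirectional fitting against DMSO negative control. Underlying signal: cis-element reporter mRNA in transiently transfected HepG2, harvested 24 h post-dose and measured by RT-PCR plus capillary electrophoresis.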
Aryl hydrocarbon receptor (Homo sapiens), sequence (P35869 whole entry, looked up): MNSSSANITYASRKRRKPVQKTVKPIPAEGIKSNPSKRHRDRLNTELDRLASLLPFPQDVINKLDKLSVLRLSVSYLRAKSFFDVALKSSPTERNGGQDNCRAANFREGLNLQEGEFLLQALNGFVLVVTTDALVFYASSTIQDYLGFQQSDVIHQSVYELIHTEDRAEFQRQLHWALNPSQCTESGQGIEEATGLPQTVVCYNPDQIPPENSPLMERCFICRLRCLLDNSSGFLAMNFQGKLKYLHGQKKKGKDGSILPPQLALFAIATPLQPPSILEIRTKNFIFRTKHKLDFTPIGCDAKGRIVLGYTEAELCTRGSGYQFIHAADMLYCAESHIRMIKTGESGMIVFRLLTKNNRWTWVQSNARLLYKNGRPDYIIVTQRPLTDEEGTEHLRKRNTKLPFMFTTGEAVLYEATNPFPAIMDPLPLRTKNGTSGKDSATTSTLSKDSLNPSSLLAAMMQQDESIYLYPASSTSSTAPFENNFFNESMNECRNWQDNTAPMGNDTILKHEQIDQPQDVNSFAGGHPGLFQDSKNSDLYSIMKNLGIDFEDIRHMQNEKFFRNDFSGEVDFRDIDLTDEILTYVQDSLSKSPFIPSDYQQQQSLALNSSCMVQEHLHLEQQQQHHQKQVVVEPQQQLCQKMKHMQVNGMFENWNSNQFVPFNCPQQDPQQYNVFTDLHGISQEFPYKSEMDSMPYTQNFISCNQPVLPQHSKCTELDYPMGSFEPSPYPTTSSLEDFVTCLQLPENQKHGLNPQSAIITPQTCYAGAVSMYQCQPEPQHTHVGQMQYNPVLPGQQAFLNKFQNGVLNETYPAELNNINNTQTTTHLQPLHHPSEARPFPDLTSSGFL

The nature of experiment [5]: ATG_AP_1_CIS: Attagene CIS-FACTORIAL HepG2 Assay for human Activator Protein 1 (AP-1) (AID 2282931). Conditions: HepG2 Attagene cis-factorial AP-1 reporter mRNA; actives raise or lower the signal. The gist of the method:
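Multiplexed HepG2 reporter assay, 24 h dosing. mRNA induction detected by RT-PCR plus capillary electrophoresis. Activity fitted in both directions against DMSO.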

Experiment [6] in a line: ATG_AP_2_CIS: Attagene CIS-FACTORIAL HepG2 Assay for human Activator Protein 2 (AP-2) (AID 2282932). Conditions: HepG2 AP-2 cis-reporter, Attagene transcription factor profiling; actives raise or lower the signal. In outline:
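HepG2 cells were transiently transfected with multiple cis-promoter reporter transcription units and dosed for 24 h. Reporter mRNA was measured by RT-PCR with capillary electrophoresis fluorescence; bidirectional fits relative to DMSO baseline.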

Experiment [7] in a line: ATG_BRE_CIS: Attagene CIS-FACTORIAL HepG2 Assay for human Bone Morphogenetic Protein (BMP) Response Element (BRE) (AID 2282933). Conditions: HepG2 BMP response element reporter, Attagene transcription factor profiling; actives raise or lower the signal. In outline: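 Fluorescence-labelled reporter cDNA fragments, separated by capillary electrophoresis, gave the signal for this component of a 52-readout multiplex. HepG2 cells were transfected, exposed to chemicals for 24 h, and compared with DMSO using bidirectional fitting.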

Experiment [8] has as its target Retinoic acid receptor alpha (Homo sapiens) (UniProt P10276). The experiment can be described thus: ATG_DR5_RAR_CIS: Attagene CIS-FACTORIAL HepG2 Assay for human Retinoic Acid Receptor Alpha (RARE), DR5 submotif (AID 2282934). Conditions: HepG2 Attagene cis-factorial RARE DR5 reporter, mRNA; actives raise or lower the signal. In outline:
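Endpoint fitted in both directions relative to DMSO as negative control. It reflects DR5 cis-element reporter mRNA induction in transiently transfected HepG2 cells, measured 24 h after dosing through RT-PCR and fluorescent capillary electrophoresis.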

Experiment [9] has as its target Transcription factor E2F1 (Homo sapiens) (UniProt Q01094). The experiment can be described thus: ATG_E2F_CIS: Attagene CIS-FACTORIAL HepG2 Assay for human E2F Transcription Factor 1 (AID 2282935). Conditions: HepG2 Attagene cis-reporter, E2F reporter RNA transcripts; actives raise or lower the signal. In outline: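 HepG2 cells transiently transfected with multiplexed cis-element reporter units, dosed for 24 h. Reporter mRNA measured by RT-PCR, 6-FAM primer-extension labeling, HpaI digestion and capillary electrophoresis; bidirectional fit versus DMSO baseline.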

Experiment [10] can be described thus: ATG_E_Box_CIS: Attagene CIS-FACTORIAL HepG2 Assay for human Enhancer Box (E-box) (AID 2282936). To be noted: HepG2 E-box cis-reporter transcription, actives raise or lower the signal. In outline: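 HepG2 cells transiently transfected with multiplexed cis-element reporter units sensing endogenous transcription factor activity; 24 h compound exposure. Reporter mRNA measured by RT-PCR, 6-FAM primer extension, HpaI digestion and capillary electrophoresis; bidirectional fit versus DMSO.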

Experiment [11] in a line: ATG_M_61_CIS: Attagene CIS-FACTORIAL HepG2 Assay for M61 Transcription Factor (Internal Marker) (AID 2282937). To be noted: HepG2 Attagene CIS-FACTORIAL M61 internal marker reporter; actives raise or lower the signal. The gist of the method:
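Endogenous transcription factor activity in HepG2 is read through transiently transfected cis-element reporter units. After 24 h dosing, RNA undergoes reverse transcription, PCR and primer extension with 6-FAM before capillary electrophoresis; DMSO-referenced bidirectional fit.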

Experiment [12] can be described thus: ATG_EGR_CIS: Attagene CIS-FACTORIAL HepG2 Assay for human Early Growth Response 1 (EGR1) (AID 2282938). To be noted: HepG2 Attagene CIS-FACTORIAL EGR reporter mRNA; actives raise or lower the signal. The gist of the method: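 Activity is taken as induction or loss of reporter mRNA versus DMSO, fitted bidirectionally. Transcripts from cis-regulated reporter units in transiently transfected HepG2 were measured after 24 h by RT-PCR with capillary electrophoresis.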

A short description of experiment [13]: ATG_M_19_CIS: Attagene CIS-FACTORIAL HepG2 Assay for M19 Transcription Factor (Internal Marker) (AID 2282939). To be noted: HepG2 Attagene CIS-FACTORIAL M19 internal marker reporter; actives raise or lower the signal. The gist of the method:
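HepG2, MRTU transient transfection, 24 h dosing. Total RNA → RT-PCR → 6-FAM primer extension → HpaI digest → CE fluorescence. Bidirectional curve fit, DMSO negative control.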

A short description of experiment [14]: ATG_ERE_CIS: Attagene CIS-FACTORIAL HepG2 Assay for Estrogen Response Element (ERE) (AID 2282940). Conditions: HepG2 ERE cis-reporter, Attagene RNA transcript; actives raise or lower the signal. In outline: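 After a 24 h chemical treatment, RNA from reporter-transfected HepG2 cells is reverse-transcribed, PCR-amplified and fluorescently labelled. Fragments separated by capillary electrophoresis give reporter signal; DMSO serves as negative control.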

Experiment [15] concerns the target Hepatocyte nuclear factor 3-beta (Homo sapiens) (UniProt Q9Y261). The experiment can be described thus: ATG_FoxA2_CIS: Attagene CIS-FACTORIAL HepG2 Assay for human Forkhead box A2 (FOXA2) (AID 2282942). Conditions: HepG2 cis-reporter transcription factor activity, 24 h; actives raise or lower the signal. In outline:
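Reporter transcript induction is measured by fluorescence after capillary electrophoresis of RT-PCR products from HepG2 cells exposed 24 h. Cis-regulated reporter units report endogenous factor activity; curves fitted both directions against DMSO.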

Experiment [16] is described as follows: ATG_FoxO_CIS: Attagene CIS-FACTORIAL HepG2 Assay for human Forkhead box O (FoxO) (AID 2282943). Conditions: HepG2 Attagene cis-reporter, FoxO element, mRNA; actives raise or lower the signal. The gist of the method:
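Values reflect reporter mRNA induction or loss in HepG2 cells 24 h post-dosing, fitted bidirectionally with DMSO as negative control and baseline. Detection used RT-PCR and fluorescence capillary electrophoresis.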

A short description of experiment [17]: ATG_GATA_CIS: Attagene CIS-FACTORIAL HepG2 Assay for human GATA Binding Protein (AID 2282944). To be noted: HepG2 GATA cis-element reporter, Attagene multiplex mRNA; actives raise or lower the signal. The gist of the method: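 Cells: HepG2, transiently transfected with cis-regulated reporter transcription units. Exposure: 24 h. Detection: RT-PCR plus capillary electrophoresis of FAM-labeled fragments. Analysis: bidirectional, DMSO as baseline.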

A short description of experiment [18]: ATG_DR4_LXR_CIS: Attagene CIS-FACTORIAL HepG2 Assay for human Liver X Receptor (LXR), DR4 submotif (AID 2282929). Conditions: HepG2 Attagene DR4 cis-reporter, mRNA transcription; actives raise or lower the signal. The gist of the method: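 Fluorescence intensity of labelled reporter cDNA fragments, separated by capillary electrophoresis, gives the signal. HepG2 cells bearing cis-regulated reporter constructs were treated 24 h; activity fitted bidirectionally relative to DMSO negative control.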

Experiment [19] in a line: ATG_Ets_CIS: Attagene CIS-FACTORIAL HepG2 Assay for human Erythroblast Transformation Specific (ETS) (AID 2282941). To be noted: HepG2 ETS cis-reporter transcription, actives raise or lower the signal. The gist of the method: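 HepG2 cells transfected with multiple cis-regulated reporter units measuring endogenous ETS-driven transcription, 24 h after dosing. Reporter mRNA quantified by RT-PCR with capillary electrophoresis; bidirectional fit relative to DMSO.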

Hepatocyte nuclear factor 3-beta (Homo sapiens), sequence (Q9Y261 whole entry, looked up): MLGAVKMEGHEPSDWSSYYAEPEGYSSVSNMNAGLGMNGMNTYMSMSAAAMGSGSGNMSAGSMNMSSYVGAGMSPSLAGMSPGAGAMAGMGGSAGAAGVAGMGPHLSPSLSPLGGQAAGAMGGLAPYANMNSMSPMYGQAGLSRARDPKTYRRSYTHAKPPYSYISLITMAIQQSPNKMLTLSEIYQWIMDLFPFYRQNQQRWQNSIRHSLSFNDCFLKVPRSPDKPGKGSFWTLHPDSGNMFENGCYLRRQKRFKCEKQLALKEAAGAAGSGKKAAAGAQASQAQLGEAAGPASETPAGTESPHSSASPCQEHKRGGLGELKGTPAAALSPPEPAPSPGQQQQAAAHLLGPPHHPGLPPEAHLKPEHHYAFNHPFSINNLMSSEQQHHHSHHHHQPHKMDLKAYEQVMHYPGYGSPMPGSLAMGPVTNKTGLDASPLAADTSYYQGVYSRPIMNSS
Retinoic acid receptor alpha (Homo sapiens), sequence (P10276 whole entry, looked up): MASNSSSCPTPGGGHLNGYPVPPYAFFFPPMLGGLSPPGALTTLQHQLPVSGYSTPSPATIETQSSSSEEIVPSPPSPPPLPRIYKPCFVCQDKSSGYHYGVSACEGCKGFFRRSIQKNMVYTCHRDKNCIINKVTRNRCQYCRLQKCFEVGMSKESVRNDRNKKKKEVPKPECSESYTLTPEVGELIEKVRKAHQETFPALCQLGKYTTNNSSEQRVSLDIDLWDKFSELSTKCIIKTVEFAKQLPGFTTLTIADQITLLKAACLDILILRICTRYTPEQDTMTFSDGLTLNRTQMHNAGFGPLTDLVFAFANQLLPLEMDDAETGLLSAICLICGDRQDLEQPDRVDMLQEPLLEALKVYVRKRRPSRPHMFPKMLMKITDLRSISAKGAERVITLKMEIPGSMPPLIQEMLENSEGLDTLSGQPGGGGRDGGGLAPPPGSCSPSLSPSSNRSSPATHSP
Transcription factor E2F1 (Homo sapiens), sequence (Q01094 whole entry, looked up): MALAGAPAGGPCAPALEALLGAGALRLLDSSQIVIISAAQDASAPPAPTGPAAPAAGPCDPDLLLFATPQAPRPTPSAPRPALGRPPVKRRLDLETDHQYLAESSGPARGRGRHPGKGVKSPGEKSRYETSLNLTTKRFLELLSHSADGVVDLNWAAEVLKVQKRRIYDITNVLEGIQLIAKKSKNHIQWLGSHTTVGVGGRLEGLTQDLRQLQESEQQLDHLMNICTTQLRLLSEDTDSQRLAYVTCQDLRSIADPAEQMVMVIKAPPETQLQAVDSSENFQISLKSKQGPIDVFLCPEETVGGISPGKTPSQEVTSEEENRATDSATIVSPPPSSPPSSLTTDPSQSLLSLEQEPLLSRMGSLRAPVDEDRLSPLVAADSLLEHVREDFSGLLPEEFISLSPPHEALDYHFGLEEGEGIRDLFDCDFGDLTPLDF
CCAAT/enhancer-binding protein beta (Homo sapiens), sequence (P17676 whole entry, looked up): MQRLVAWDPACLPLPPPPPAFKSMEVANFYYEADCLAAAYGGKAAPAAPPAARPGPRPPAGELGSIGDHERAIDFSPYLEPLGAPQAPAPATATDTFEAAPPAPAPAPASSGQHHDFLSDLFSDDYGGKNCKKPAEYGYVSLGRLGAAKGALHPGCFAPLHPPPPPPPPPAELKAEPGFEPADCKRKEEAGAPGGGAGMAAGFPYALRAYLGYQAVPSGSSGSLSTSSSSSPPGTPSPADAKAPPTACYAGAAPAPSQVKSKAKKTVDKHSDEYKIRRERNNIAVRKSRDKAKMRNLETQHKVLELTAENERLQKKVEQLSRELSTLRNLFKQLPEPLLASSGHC

Take `Nc1ccc(C(=O)OCCCOC(=O)c2ccc(N)cc2)cc1`: the compound was called inactive in experiment [1], in experiment [2], in [3], in experiment [4], in experiment [5] and in [6]. For the same compound, the compound was called inactive in [7], in experiment [8], in experiment [9], in experiment [10], in experiment [11] and in experiment [12]. The result in experiment [13], in [14], in experiment [15], in experiment [16] and in experiment [17] was inactive.
Consider `CC(C)(CO)C(O)C(=O)NCCCO` (stereo not given), for which the result in experiment [1], in experiment [2], in experiment [3], in experiment [18], in [4] and in experiment [5] was inactive. Also, the compound was classed as inactive in experiment [6], in experiment [7], in experiment [9], in [10], in experiment [11] and in [12]. Further, the outcome in experiment [13], in [14], in [19], in experiment [15], in experiment [16] and in experiment [17] was inactive.
As to `CC/C=C\CCOC(=O)c1ccccc1O`, the call in experiment [1], in experiment [2], in experiment [3], in experiment [18], in experiment [4] and in [5] was inactive. In addition, the compound was called inactive in [6], in experiment [7], in [8], in [9], in experiment [10] and in experiment [11]. Further, the result in experiment [12], in experiment [13], in experiment [14], in experiment [15], in [16] and in experiment [17] was inactive.
One may read the AC50 as the concentration at which the activity in the assay is half-maximal. As for `CCCCOCCOC(=O)COc1ccc(Cl)cc1Cl`, in experiment [1], the AC50 is 10.8 µM (active). Besides, the outcome in [2], in [3], in [18], in [4], in experiment [5] and in [6] was inactive. The result in [7], in experiment [8], in experiment [9], in experiment [10], in experiment [11] and in experiment [12] was inactive. The result in [13], in experiment [14], in experiment [19], in experiment [15] and in [17] was inactive.
Consider `CC(C)=NNC(N)=S`, for which the outcome in [1], in experiment [2], in experiment [3], in experiment [18], in experiment [4] and in experiment [5] was inactive. Besides, the call in [6], in [7], in experiment [8], in experiment [9], in experiment [10] and in experiment [11] was inactive. Besides, the call in experiment [12], in [13], in [14], in experiment [19], in experiment [15] and in experiment [16] was inactive. The call in [17] was inactive.
